The values below come from PubChem BioAssay (EPA / NIEHS).

Assay [1] concerns the target Estrogen receptor (Homo sapiens) (UniProt P03372). As to the kind of experiment: NVS_NR_hER: NovaScreen (NVS) Nuclear Receptor Binding Assay for human Estrogen Receptor (ER) (AID 2283348). A digest of the protocol:
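Radioligand competitive displacement binding to estrogen receptor from MCF7 extract, cell-free; 18 h after dosing, scintillation read-out. Primary screen in duplicate at 25 uM; actives followed up in concentration series; loss of signal vs DMSO.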

Assay [2] has the same target. The experiment in a line: OT_ER_ERaERa_1440: Odyssey Thera (OT) 24-hour HEK293T Protein-Complementation Assay for Estrogen Receptor-alpha/-alpha Homodimer (AID 2283349).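 Further: hits raise fluorescence above DMSO for agonists and antagonists alike.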 A digest of the protocol:
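HEK293T cells stably expressing the human ER alpha ligand-binding domain (aa 310-547) as a homodimer PCA were dosed for 24 hours. Fluorescence intensity was read by laser scanning cytometry, and gain of signal was fitted relative to DMSO vehicle.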

Assay [3] shares this target. As to the kind of experiment: OT_ER_ERaERa_0480: Odyssey Thera (OT) 8-hour HEK293T Protein-Complementation Assay for Estrogen Receptor-alpha/-alpha Homodimer (AID 2283351).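 Further: rise in fluorescence from reassembled reporter fragments on ERα LBD homodimer in nucleus or whole cell.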 The essentials: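 HEK293T, stable ERα LBD (aa 310-547) PCA homodimer; 8 h compound exposure; fluorescence intensity, laser scanning cytometer; positive fitting direction, DMSO baseline.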
In assay [4] the target is Androgen Receptor/SRC-1 Co-activator, AR (gene 367) (UniProt P10275). As to the kind of experiment: OT_AR_ARSRC1_0960: Odyssey Thera (OT) 16-hour HEK293T Protein-Complementation Assay for Androgen Receptor/SRC-1 Co-activator (AID 2283353).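 Further: actives raise the signal above DMSO so potency reflects increased AR and SRC-1 complex.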 The essentials:
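Split-Venus PCA, AR/SRC-1 fusions, stable HEK293T; 16 h compound exposure; imaged at 488 and 635 nm; N/C ratio (488 nm channel), min 400 cells/image; positive-direction fit, DMSO baseline.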

Assay [5] shares this target. As to the kind of experiment: OT_AR_ARSRC1_0480: Odyssey Thera (OT) 8-hour HEK293T Protein-Complementation Assay for Androgen Receptor/SRC-1 Co-activator (AID 2283354).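 Further: hits raise the complementation signal above DMSO so AC50 marks enhancers.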 A digest of the protocol: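 HEK293T cells stably expressing AR and SRC-1 fused to Venus YFP fragments, imaged 8 h after dosing. Complementation fluorescence scored as nuclear/cytoplasmic ratio at 488 nm in at least 400 cells per image; gain fitted versus DMSO.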

Assay [6] addresses T1, Estrogen receptor (Homo sapiens) + Estrogen receptor beta (Homo sapiens) (UniProt P03372+Q92731). As to the kind of experiment: OT_ER_ERaERb_1440: Odyssey Thera (OT) 24-hour HEK293T Protein-Complementation Assay for Estrogen Receptor-alpha/-beta Homodimer (AID 2283356).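 Further: heteromer of ER alpha and ER beta binding domains; hits raise reporter fluorescence and both agonists and antagonists give an increase.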 The essentials: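 Fragment complementation between ER alpha (310-547) and ER beta (263-489) ligand-binding domains in HEK293T cells; signal read 24 h post-dosing by laser scanning cytometer. Gain of fluorescence relative to DMSO fitted.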

The target in assay [7] is Estrogen receptor beta (Homo sapiens) (UniProt Q92731). As to the kind of experiment: OT_ER_ERbERb_0480: Odyssey Thera (OT) 8-hour HEK293T Protein-Complementation Assay for Estrogen Receptor-beta/-beta Homodimer (AID 2283357).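 Further: active means signal gain over DMSO baseline.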 The essentials:
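Fluorescence intensity, nuclear for agonists and nuclear plus cytoplasmic for antagonists, was quantified by laser scanning cytometry versus vehicle after 8 h treatment. The cells were HEK293T stably carrying ER beta LBD fragment-complementation partners.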

For assay [8], the target named is T1, Estrogen receptor (Homo sapiens) + Estrogen receptor beta (Homo sapiens). The experiment in a line: OT_ER_ERaERb_0480: Odyssey Thera (OT) 8-hour HEK293T Protein-Complementation Assay for Estrogen Receptor-alpha/-beta Heterodimer (AID 2283352). The essentials:
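Fluorescence increase from reconstituted reporter fragments, quantified by laser scanning cytometer, reflects ER-alpha/ER-beta heterodimer formation in human HEK293T cells. Exposure 8 h; positive-direction fitting against DMSO vehicle.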

For assay [9], the target named is Bile acid receptor (Homo sapiens) (UniProt Q96RI1). As to the kind of experiment: NVS_NR_hFXR_Antagonist: NovaScreen (NVS) Nuclear Receptor Binding Assay for human Farnesoid X Receptor Antagonism (FXR) (AID 2283350). The essentials: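 Cell-free TR-FRET ligand-binding read-out on human FXR (NR1H4) in antagonist mode, measured 1 h after dosing. Primary screen in duplicate at 25 uM, actives retested in concentration series; signal loss scored versus DMSO.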
Sequence of Bile acid receptor (Homo sapiens) (Q96RI1 whole entry, looked up): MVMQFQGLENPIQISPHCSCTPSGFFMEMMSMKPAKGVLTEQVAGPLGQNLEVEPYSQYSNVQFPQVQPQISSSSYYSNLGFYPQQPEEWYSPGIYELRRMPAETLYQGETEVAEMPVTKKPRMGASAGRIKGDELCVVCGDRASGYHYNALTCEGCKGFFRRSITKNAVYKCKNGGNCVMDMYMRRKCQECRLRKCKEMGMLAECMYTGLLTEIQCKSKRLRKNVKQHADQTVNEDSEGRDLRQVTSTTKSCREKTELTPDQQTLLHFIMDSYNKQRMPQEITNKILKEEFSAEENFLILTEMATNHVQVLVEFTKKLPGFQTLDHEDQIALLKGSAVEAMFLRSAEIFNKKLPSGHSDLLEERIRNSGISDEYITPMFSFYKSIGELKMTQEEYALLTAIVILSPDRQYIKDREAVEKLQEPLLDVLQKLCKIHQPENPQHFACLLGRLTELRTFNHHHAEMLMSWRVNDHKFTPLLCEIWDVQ

Several values for one entry are separate records, joined by “and”; a condition that tells them apart may be missing. Equal values may be shown once. Inconclusive results are not listed. Some structures have more than one record in an assay (separate samples or runs), and their calls can disagree. Activity calls are given as the source filed them. How the source made its calls: active means hit-call score of the fitted dose curve at least 0.9, where 1 is the maximum; inconclusive means response in the unintended direction; inactive means score below 0.9.

T1 sequence (P03372 whole entry, looked up, the tested form may be a part): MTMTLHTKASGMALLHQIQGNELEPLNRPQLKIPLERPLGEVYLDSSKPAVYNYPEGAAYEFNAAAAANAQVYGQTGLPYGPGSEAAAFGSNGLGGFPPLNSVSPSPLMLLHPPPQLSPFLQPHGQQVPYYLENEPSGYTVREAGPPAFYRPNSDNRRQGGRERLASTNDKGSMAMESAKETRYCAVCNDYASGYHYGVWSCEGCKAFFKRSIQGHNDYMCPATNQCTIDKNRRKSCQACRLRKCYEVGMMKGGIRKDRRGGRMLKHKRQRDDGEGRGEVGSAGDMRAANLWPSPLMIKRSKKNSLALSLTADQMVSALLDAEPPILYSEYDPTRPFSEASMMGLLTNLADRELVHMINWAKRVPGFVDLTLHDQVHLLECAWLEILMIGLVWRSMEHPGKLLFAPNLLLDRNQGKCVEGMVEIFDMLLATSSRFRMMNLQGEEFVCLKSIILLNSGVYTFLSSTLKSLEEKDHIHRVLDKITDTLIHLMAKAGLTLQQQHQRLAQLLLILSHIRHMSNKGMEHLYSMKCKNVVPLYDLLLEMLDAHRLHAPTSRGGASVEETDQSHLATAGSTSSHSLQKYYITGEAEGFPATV
T1 sequence (Q92731 whole entry, looked up, the tested form may be a part): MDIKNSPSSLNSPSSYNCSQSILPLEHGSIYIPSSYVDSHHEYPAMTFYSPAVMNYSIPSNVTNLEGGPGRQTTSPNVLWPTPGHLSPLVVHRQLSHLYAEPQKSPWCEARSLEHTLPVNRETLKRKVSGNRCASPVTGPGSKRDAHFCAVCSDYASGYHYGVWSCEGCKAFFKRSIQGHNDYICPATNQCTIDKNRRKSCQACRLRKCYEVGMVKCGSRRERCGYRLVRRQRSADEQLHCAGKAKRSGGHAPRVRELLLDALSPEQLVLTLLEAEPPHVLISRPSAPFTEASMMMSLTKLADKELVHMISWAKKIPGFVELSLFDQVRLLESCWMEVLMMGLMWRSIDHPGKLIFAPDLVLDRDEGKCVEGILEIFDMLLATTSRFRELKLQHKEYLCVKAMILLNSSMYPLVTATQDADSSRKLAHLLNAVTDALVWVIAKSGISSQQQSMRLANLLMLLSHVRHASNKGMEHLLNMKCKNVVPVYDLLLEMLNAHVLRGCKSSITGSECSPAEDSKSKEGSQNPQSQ
Sequence of Estrogen receptor (Homo sapiens) (P03372 whole entry, looked up): as the sequence (P03372 whole entry, looked up, the tested form may be a part) above
Sequence of Estrogen receptor beta (Homo sapiens) (Q92731 whole entry, looked up, the tested form may be a part): as the sequence (Q92731 whole entry, looked up, the tested form may be a part) above
Sequence of Androgen Receptor/SRC-1 Co-activator, AR (gene 367) (P10275 whole entry, looked up, the tested form may be a part): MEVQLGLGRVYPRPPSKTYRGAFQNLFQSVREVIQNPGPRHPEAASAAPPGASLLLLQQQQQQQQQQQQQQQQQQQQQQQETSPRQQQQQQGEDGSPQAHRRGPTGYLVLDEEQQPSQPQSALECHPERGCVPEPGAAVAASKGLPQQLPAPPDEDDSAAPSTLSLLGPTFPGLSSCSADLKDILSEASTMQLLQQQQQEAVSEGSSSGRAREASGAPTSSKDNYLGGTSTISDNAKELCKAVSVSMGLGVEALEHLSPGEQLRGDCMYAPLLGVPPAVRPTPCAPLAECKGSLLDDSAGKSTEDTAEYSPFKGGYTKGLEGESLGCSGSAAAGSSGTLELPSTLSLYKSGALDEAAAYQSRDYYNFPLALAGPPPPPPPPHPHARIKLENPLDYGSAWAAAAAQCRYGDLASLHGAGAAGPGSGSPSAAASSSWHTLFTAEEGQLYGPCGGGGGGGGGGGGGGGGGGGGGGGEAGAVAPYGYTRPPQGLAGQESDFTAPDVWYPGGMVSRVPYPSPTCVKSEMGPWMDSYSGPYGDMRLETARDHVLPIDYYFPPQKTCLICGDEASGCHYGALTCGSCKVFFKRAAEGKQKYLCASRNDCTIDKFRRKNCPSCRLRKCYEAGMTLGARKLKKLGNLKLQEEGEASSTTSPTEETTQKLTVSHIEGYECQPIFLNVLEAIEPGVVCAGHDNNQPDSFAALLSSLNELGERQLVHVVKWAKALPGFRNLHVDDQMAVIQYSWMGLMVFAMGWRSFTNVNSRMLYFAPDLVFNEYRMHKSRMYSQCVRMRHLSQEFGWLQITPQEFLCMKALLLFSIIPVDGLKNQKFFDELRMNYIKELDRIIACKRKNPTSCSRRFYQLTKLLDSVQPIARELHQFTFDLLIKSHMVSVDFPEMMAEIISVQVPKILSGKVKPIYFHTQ

Turning to `[N-]=[N+]=[N-]`, the call in assay [1], in [2], in assay [3] and in [4] was inactive.

`CCOC(=O)c1ccccc1C(=O)OCC`: the result in assay [2] was inactive.

In general, AC50 refers to the concentration giving half of the maximal activity seen. `ClC1=C(Cl)C2(Cl)C3C(Cl)C(Cl)CC3C1(Cl)C2(Cl)Cl` (stereo not drawn): the compound was classed as inactive in assay [1], in assay [2], in assay [6] and in [7]. Further, the AC50 is 38.1 µM (active) in assay [4] and 48.4 µM (active) in assay [5].

On to `O=P1(N(CCCl)CCCl)NCCCO1` (stereo not drawn), for which the AC50 in assay [1] is 15.7 µM (active). In addition, the compound was called inactive in assay [1], in [2], in [3], in assay [8], in assay [6] and in assay [7].

For `CCCCc1ccccc1`, the outcome in [2], in assay [9], in assay [3], in assay [8], in assay [6] and in assay [7] was inactive.

For the compound `O=S(=O)(c1ccc(O)cc1)c1ccc(O)cc1`, the half-maximal activity concentration (AC50) in assay [1] was 4.77 µM (active); in assay [2], 46.8 µM (active); in assay [3], 36.7 µM (active); in assay [8], 21.4 µM (active); in [6], 29.2 µM (active); in assay [7] it was 31.2 µM (active).

For the compound `ClC(Cl)c1ccccc1`, the compound was called inactive in assay [2] and in assay [3].

Regarding `O=C(O)C(Cl)Cl`, the result in assay [2] and in assay [3] was inactive.

Turning to `CC1(C)CN=C(NN=C(/C=C/c2ccc(C(F)(F)F)cc2)/C=C/c2ccc(C(F)(F)F)cc2)NC1`, the AC50 is 8.61 µM (active) in assay [1], 12.7 µM (active) in assay [4] and 44 µM (active) in assay [5]. In addition, the result in assay [2], in assay [3], in [8], in [6] and in assay [7] was inactive.

As to `C=CC(=O)OCC(CC)(COC(=O)C=C)COC(=O)C=C`, in [1], the AC50 is 13.7 µM (active) and the compound was classed as inactive.

Take `CN(C)C(=O)Cl`: the call in assay [2] was inactive.

With `O=[N+]([O-])c1ccc(Cl)c(Cl)c1`, the result in [2] and in [3] was inactive.

On to `CCC(C)(C)c1ccc(O)cc1`, for which the compound was classed as inactive in assay [1]. Moreover, the AC50 in assay [2] is 14.9 µM (active); in assay [3] it was 8.61 µM (active); in [8] it was 2.68 µM (active); in assay [6] it was 7.2 µM (active); in assay [7], 2.41 µM (active).

Turning to `COCCOCCO`, the compound was classed as inactive in assay [1], in assay [2], in assay [3], in assay [8] and in [7].

In the case of `CCCN(CCC)c1c([N+](=O)[O-])cc(C(C)C)cc1[N+](=O)[O-]`, the outcome in assay [1] and in [7] was inactive. The half-maximal activity concentration (AC50) in [2] is 56.6 µM (active); in [3], 36.8 µM (active); in assay [8], 50 µM (active); in assay [6], 56.9 µM (active).

As for `OCC1CO1` (stereo not drawn), the call in assay [2] and in [3] was inactive.

For `CC(Cl)(Cl)C(=O)O`, the compound was classed as inactive in assay [1], in [2], in assay [3], in [8], in assay [6] and in assay [7].

`CCCCCCCc1ccc(O)cc1`: the AC50 in assay [1] was 18.8 µM (active); in assay [2], 24.5 µM (active) and 23.2 µM (active); in assay [3], 26.1 µM (active) and 23.4 µM (active) and 23.6 µM (active); in assay [8], 12.7 µM (active) and 12.5 µM (active); in [4], 72 µM (active) and 72.7 µM (active) and 73.8 µM (active); in assay [5], 74.4 µM (active) and 73.3 µM (active). The AC50 is 15.3 µM (active) and 11.3 µM (active) in assay [6]; 12.2 µM (active) and 13.3 µM (active) and 12.3 µM (active) in assay [7]. Also, the call in [1], in assay [2], in assay [3], in assay [8], in assay [4] and in assay [5] was inactive. The outcome in assay [6] and in assay [7] was inactive.

As to `CC(C)Nc1ccc(Nc2ccccc2)cc1`, the call in assay [1] was inactive.

Consider `c1ccc(OP(Oc2ccccc2)Oc2ccccc2)cc1`, for which the result in [1], in [2], in assay [3], in [8], in assay [6] and in assay [7] was inactive.

Take `Cc1cccc(N)c1`: the call in assay [2] and in assay [3] was inactive.

As for `ClC(Cl)(Cl)c1ccccc1`, the outcome in assay [1], in assay [2], in assay [3], in assay [8], in assay [6] and in [7] was inactive.

On to `CCCCc1ccc(O)cc1`, for which the call in assay [1] was inactive. In addition, the AC50 in assay [2] was 41.4 µM (active); in [3], 19.7 µM (active); in [8] it was 19.7 µM (active); in assay [6], 31.4 µM (active); in assay [7] it was 10.5 µM (active).

As for `c1ccc2c(c1)sc1ccccc12`, the outcome in [2] and in [3] was inactive.

With `O=P(OCC(Br)CBr)(OCC(Br)CBr)OCC(Br)CBr` (stereo not drawn), the compound was classed as inactive in assay [1], in assay [2], in [3], in assay [5], in [6] and in assay [7]. Besides, in assay [4], the concentration at half-maximal activity (AC50) is 26.7 µM (active).

On to `CCCCN(CC)C(=O)SCCC`, for which the concentration at half-maximal activity (AC50) in [1] is 3.02 µM (active). Further, the outcome in assay [2], in assay [3], in [8], in [4], in assay [6] and in assay [7] was inactive.

For the compound `CCOP(=S)(OCC)SCn1nnc2ccccc2c1=O`, the result in assay [1] was inactive.

`CCCCOCC1CO1` (stereo not drawn): the call in assay [2] and in assay [3] was inactive.

As for `CCCCN(CCCC)N=O`, the compound was called inactive in assay [2], in assay [9], in assay [8] and in assay [6].

For `CO/N=C(/C(=O)OC)c1ccccc1COc1ccccc1C`, the outcome in assay [1], in assay [4] and in [5] was inactive. Further, the AC50 is 76.4 µM (active) in assay [2] and 50 µM (active) in assay [3].

In the case of `Nc1ccc(Sc2ccc(N)cc2)cc1`, the AC50 in [1] was 11 µM (active).

Consider `CCCCN(CCCC)SN(C)C(=O)Oc1cccc2c1OC(C)(C)C2`, for which the compound was called inactive in assay [1], in [2], in [3], in [8], in assay [6] and in assay [7].

In the case of `Nc1ccc(Cl)cc1`, the compound was called inactive in assay [2] and in [3].

`CCNc1nc(Cl)nc(NC(C)(C)C)n1`: the outcome in assay [2], in assay [3], in [8], in [4], in assay [5] and in assay [6] was inactive. In addition, the result in assay [7] was inactive.
